Seven sequences from the supplement of paper PMC6555819 can be followed below.

Common to all, as to assay: PBM binding z-score (relative to random genomic background probes); higher = stronger binding; sequences stand for … in GC…GCGATTGACAGCGTAGAATGAAGG
In experiment [1] the test system is RARb homodimer (NR concentration 270 nM). The gist of the method: (§1)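 Custom Agilent 4×180K protein-binding microarrays carried double-stranded probes, each with a 34-nt variable region. These regions held direct-repeat seeds, single-nucleotide variants, half-site ablations and random human genomic background sequences. Ligand-free nuclear receptor dimers were incubated on the arrays for 1 h, antibodies against each partner (one per run) detected binding, and scanned fluorescence was regression-normalized. Binding z-scores take the random background probes as reference.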

Experiment [2] concerns RARg:RXRa (NR concentration 270 nM, RXRa partner concentration 90 nM). The gist of the method: as §1
Experiment [3] deals with RARg homodimer (NR concentration 270 nM). The gist of the method: as §1
The test system of experiment [4] is RXRa DBDmut IVT, anti-RXR (DBD mutation: RXRa K156A/R161A, NR concentration 90 nM). The gist of the method:
as §1

In experiment [5] the test system is RXRa homodimer (NR concentration 180 nM). The essentials:
as §1

The subject of experiment [6] is THRa:RXRa (NR concentration 90 nM, RXRa partner concentration 90 nM). The gist of the method: as §1
The subject of experiment [7] is THRa homodimer (NR concentration 90 nM). The gist of the method: as §1
Experiment [8] deals with VDR homodimer (NR concentration 270 nM). The essentials: as §1

In the case of CCGCGTAGGTTACGAGGGGGCATTCAGTGCGAAT, the PBM binding z-score in experiment [1] amounted to 2.04; in experiment [2], 3.34; in experiment [3], 2.15; in experiment [4], 1.51; in experiment [5] it was 2.28; in experiment [6], 3.95. Besides, the PBM binding z-score in experiment [7] amounted to 0.24; in experiment [8] it was 2.58.

Regarding ATCTCTAGGTCAAAGTTCAGTGAATCCCGAGGAT, the PBM binding z-score in experiment [1] came out at 4.18; in experiment [2] it was 6.01; in experiment [3], 5.62; in experiment [4], 2.65; in experiment [5] it was 6.97; in experiment [6], 3.76. The PBM binding z-score in experiment [7] was 1.76; in experiment [8], 3.19.

With TTACCAAGGTGAAGGTCGTGGATCCCTCTGTAGA, the PBM binding z-score stood at 2.22 in experiment [1]; 1.86 in experiment [2]; 1.49 in experiment [3]; 0.01 in experiment [4]; 2.63 in experiment [5]; 2.79 in experiment [6]. The results for the PBM binding z-score in experiment [7] and in experiment [8] were 1.11 and 0.222, respectively.

Regarding CGTCGGAGGACAACAGGAGGTCAGAGCTGCCAGA, the PBM binding z-score in experiment [1] came out at 3.63; in experiment [2], 3.83; in experiment [3], 3.69; in experiment [4], 0.531; in experiment [5] it was 2.26; in experiment [6] it was 2.98. Further, the PBM binding z-score in experiment [7] amounted to 1.12; in experiment [8], 1.79.

For ATATGGAGGTTAGCTGGGGTCATTCAGACTAGGC, the PBM binding z-score in experiment [1] turned out to be 4.32; in experiment [2] it was 4.94; in experiment [3], 3.85; in experiment [4], 2.22; in experiment [5] it was 6.26; in experiment [6], 5.44. Moreover, the figures for the PBM binding z-score in experiment [7] and in experiment [8] were 3.66 and 5.52, respectively.

In the case of CGAACTAGGTGAAAGGACAGTGAAAGGCGACGTA, the PBM binding z-score in experiment [1] was 1.15; in experiment [2], 0.833; in experiment [3], 1.07; in experiment [4] it was -0.365; in experiment [5], 0.373; in experiment [6], 0.672. Also, the values for the PBM binding z-score in experiment [7] and in experiment [8] were -0.413 and -0.349, respectively.

Consider CAAACTAGGTCACGAAAGGTCAAAGTGGAATGAC, for which the PBM binding z-score stood at 5.92 in experiment [1]; 7.79 in experiment [2]; 8.41 in experiment [3]; 2.4 in experiment [4]; 8.35 in experiment [5]; 5.24 in experiment [6]. The PBM binding z-score in experiment [7] came to 2.81; in experiment [8], 3.84.
